Values joined by “and” are separate entries in the source; they are usually repeats but may differ in a detail not shown here. Equal values may be shown once. Results filed as inconclusive are left out. Where a structure was tested more than once in an assay, its records may differ in their call. Active and inactive are the calls of the source. Unless noted, calls follow the shape of the dose curve; as a rule, active = well fitted curve in the direction sought with a large enough effect in the repeat runs; inconclusive = weak or mixed curves; inactive = no such curve, though single readings can be large; an effect the other way counts as inactive or inconclusive.
Experiments:
[1] = qHTS assay to identify small molecule antagonists of the estrogen related receptor (ERR) signaling pathway from Tox21 library - cell viability counter screen (AID 1224834); also: nearly all actives have a fitted effect of over 30% in size; also: potency is read from the fitted curve at half-maximal effect
Procedure, shortened: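 Viability readout (CellTiter-Fluor fluorescence, 30 min at 37 C) multiplexed with the ERR assay; cells treated 17.5 h at 37 C with compounds delivered in DMSO.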

[2] = target: Luciferin 4-monooxygenase (Photinus pyralis) (UniProt P08659); experiment: qHTS assay to identify small molecule inhibitors of firefly luciferase (AID 1224835); also: nearly all actives have a fitted effect of over 25% in size; also: potency is read from the fitted curve at half-maximal effect
Procedure, shortened: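 Quantitative HTS format; KM concentrations of both substrates. Purified P. pyralis FLuc activity quantified from luminescence images.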

[3] = qHTS assay to identify small molecule agonists of the constitutive androstane receptor (CAR) signaling pathway - cell viability counter screen (AID 1224836); also: nearly all actives have a fitted effect of over 45% in size
Procedure, shortened: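 Counter screen multiplexed with the CAR reporter readout: HepG2 cells co-transfected with hCAR and the CYP2B6-2.2kb construct receive a 15-concentration compound series and 0.75 uM PK11195 (final), then CellTiter-Fluor fluorescence is read after 23 h.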

[4] = qHTS assay to identify small molecule antagonists of the constitutive androstane receptor (CAR) signaling pathway - cell viability counter screen (AID 1224837); also: nearly all actives have a fitted effect of over 45% in size
Procedure, shortened: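 Fluorescence from CellTiter-Fluor served as the viability signal. Human hepatoma HepG2 cells stably bearing hCAR and CYP2B6-2.2kb received compound plus CITCO (50 nM final) for 23 hr.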

[5] = qHTS assay to identify small molecule antagonists of the estrogen related receptor signaling pathway with the pleiotropic PPARgamma coactivator (PGC) from Tox21 10K library - cell viability counter screen (AID 1224840; active = well fitted cell-killing curve with a large enough effect in the repeat runs, not every such curve was filed as active; also: nearly all actives have a fitted effect of over 40% in size; also: potency is read from the fitted curve at half-maximal effect)
Procedure, shortened: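 Compounds in DMSO, alongside positive and negative controls, were pinned onto PGC/ERR cells (2,000 per well). Exposure lasted 17.5 hours at 37 C, followed by a 30-minute CellTiter-Fluor incubation and fluorescence reading.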

[6] = target: Thyrotropin receptor (Homo sapiens) (UniProt P16473); experiment: qHTS assay to identify small molecule agonists of the thyroid stimulating hormone receptor (TSHR) signaling pathway (AID 1224843; calls by dose curve; also: nearly all actives have a fitted effect of over 45% in size; also: potency is read from the fitted curve at half-maximal effect)
Procedure, shortened: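 TSHR-expressing HEK293 cells (800 per well) were exposed to compounds for 30 min at room temperature. cAMP was then detected by HTRF competition with cAMP-d2 and anti-cAMP cryptate, read after 1 h at room temperature. Fifteen concentrations, triplicate.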

[7] = qHTS assay to identify small molecule agonists of the hypoxia (HIF-1) signaling pathway - cell viability counter screen (AID 1224844; calls by dose curve; also: nearly all actives have a fitted effect of over 50% in size; also: potency is read from the fitted curve at half-maximal effect)
Procedure, shortened: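 Luminescent ATP content (CellTiter-Glo, 30 min, room temperature) served as the viability measure in HRE-bla ME-180 cells exposed to compounds for 17 hrs in low-serum medium (0.5% dialyzed FBS).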

[8] = qHTS assay to identify small molecule agonists of H2AX (AID 1224845; active = well fitted activation curve with a large enough effect in the signal ratio in the repeat runs, not every such curve was filed as active; the % refers to the signal ratio)
Procedure, shortened: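 Wild-type CHO-K1 cells plated overnight, then exposed 3 hr at 37C to compounds at 15 concentrations (0.76% DMSO). Lysed, then HTRF anti-pH2AX(S139)-cryptate/anti-H2AX-d2 detection after 24 hr at room temperature; emissions 665 and 620 nm.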

[9] = A CellTox Green Cytotoxicity Assay to monitor cytotoxicity in HEK293 cells - 0 hour (AID 1224869); also: nearly all actives have a fitted effect of over 50% in size
Procedure, shortened: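 Each value comes from one timepoint of a single continuous run in which HEK293 cells with CellTox Green were exposed to compound for up to 40 h at 37 C, dye fluorescence rising with cell death.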

[10] = qHTS RealTime-Glo MT Cell Viability Assay in HepG2 cells - 40 hour (AID 1224870); also: nearly all actives have a fitted effect of over 50% in size; also: potency is read from the fitted curve at half-maximal effect
Procedure, shortened: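 HepG2 cells mixed with RealTime-Glo MT reagents (NanoLuc plus cell-permeant prosubstrate) were seeded at 600 cells/well, incubated 5 h at 37 C/5% CO2, then pinned with compounds in DMSO; nonlytic luminescence tracked viability during 40 h treatment.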

[11] = target: Nuclear receptor subfamily 1 group I member 3 (Homo sapiens) (UniProt Q14994); experiment: qHTS assay to identify small molecule antagonists of the constitutive androstane receptor (CAR) signaling pathway (AID 1224838);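 also: HepG2 cells stably expressing hCAR with CYP2B6 luciferase reporter stimulated by CITCO; nearly all actives have a fitted effect of over 40% in size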
Procedure, shortened: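 Quantitative HTS in double-stable HepG2-CYP2B6-hCAR cells. After 4 h plating, cells get compound (15 concentrations) and CITCO at 50 nM final, incubate 24 h at 37 C, then ONE-Glo luminescence is read.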

[12] = target: Nuclear receptor subfamily 1 group I member 3 (Homo sapiens) (UniProt Q14994); experiment: qHTS assay to identify small molecule agonists of the constitutive androstane receptor (CAR) signaling pathway (AID 1224839); also: nearly all actives have a fitted effect of over 15% in size
Procedure, shortened: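 A 15-concentration quantitative screen uses HepG2 cells co-transfected stably with human CAR and CYP2B6-2.2kb reporter. Treatment lasts 24 h with 0.75 uM PK11195 final present; ONE-Glo luminescence is the signal.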

[13] = qHTS assay to identify small molecule agonists of the hypoxia (HIF-1) signaling pathway (AID 1224846; active = well fitted activation curve with a large enough effect in the signal ratio in the repeat runs, not every such curve was filed as active; the % refers to the signal ratio; also: potency is read from the fitted curve at half-maximal effect)
Procedure, shortened: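 Measured by blue/green FRET after loading CCF4-AM: beta-lactamase expressed from a hypoxia response element in ME-180 cells. Test agents were delivered in DMSO and left 17 hrs; cells had been plated 5 hrs earlier in low-serum (0.5% dialyzed FBS) medium.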

[14] = qHTS assay to identify small molecule agonists of H2AX - cell viability counter screen (AID 1224847; calls by dose curve; also: nearly all actives have a fitted effect of over 30% in size; also: potency is read from the fitted curve at half-maximal effect)
Procedure, shortened: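 We seed wild-type CHO-K1 cells overnight, treat them for 3 hr at 37C with compounds in 15-concentration series, and quantify remaining viability by CellTiter-Glo luminescence.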

[15] = qHTS RealTime-Glo MT Cell Viability Assay in HepG2 cells - 24 hour (AID 1224867); also: nearly all actives have a fitted effect of over 50% in size; also: potency is read from the fitted curve at half-maximal effect
Procedure, shortened: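 Cell number in HepG2 cultures estimated from NanoLuc luminescence generated by metabolic reduction of a prosubstrate by living cells. The homogeneous, nonlytic format allowed repeated reads at 0, 8, 16, 24, 32 and 40 h of compound exposure.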

[16] = qHTS RealTime-Glo MT Cell Viability Assay in HEK293 cells - 32 hour (AID 1224868); also: nearly all actives have a fitted effect of over 50% in size; also: potency is read from the fitted curve at half-maximal effect
Procedure, shortened: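 Homogeneous bioluminescent viability format in HEK293 cells (600 cells/well). Following 5 h at 37 C/5% CO2, 23 nL compound was pintooled; the signal was measured repeatedly during 40 h incubation.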

[17] = qHTS assay to identify small molecule antagonists of the estrogen related receptor signaling pathway with the pleiotropic PPARgamma coactivator (PGC) from Tox21 10K library (AID 1224841; call rule not given here; also: potency is read from the fitted curve at half-maximal effect)
Procedure, shortened: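 Compound exposure ran 18 hours at 37 C in PGC/ERR cells (2,000/well) that had first rested 6 hours in a 37 C/5% CO2 incubator. Luciferase activity was then detected with One-Glo after a 30-minute room-temperature step.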

[18] = qHTS assay to identify small molecule agonists of the estrogen related receptor signaling pathway with the pleiotropic PPARgamma coactivator (PGC) from Tox21 10K library (AID 1224842); also: nearly all actives have a fitted effect of over 15% in size
Procedure, shortened: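 PGC/ERR reporter cells (NTP line) were seeded 2,000 per well, rested 6 h at 37 C/5% CO2, then pin-dosed with compounds in DMSO for 18 h at 37 C; luciferase read by One-Glo luminescence after 30 min at room temperature.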

[19] = qHTS assay to identify small molecule antagonists of the estrogen related receptor (ERR) signaling pathway from Tox21 library (AID 1224848); also: nearly all actives have a fitted effect of over 50% in size; also: potency is read from the fitted curve at half-maximal effect
Procedure, shortened: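 Cells: ERR line, 2,000/well; 6 h preincubation 37 C/5% CO2. Cpd in DMSO via pin tool; 18 h, 37 C. ONE-Glo, 30 min RT, luminescence.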

[20] = qHTS assay to identify small molecule agonists of the estrogen related receptor (ERR) signaling pathway from Tox21 library (AID 1224849; calls by dose curve; also: nearly all actives have a fitted effect of over 15% in size); settings: ERR reporter cell line, ONE-Glo luciferase, 18 h
Procedure, shortened: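 We plated ERR reporter cells, waited 6 h, added compounds in DMSO by pin tool and incubated them 18 h at 37 C. ONE-Glo was then added and luminescence read after 30 min.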
% is scaled to controls: 0 for no effect and ±100 for the full control effect.

Chain of Thyrotropin receptor (Homo sapiens) (P16473 whole entry, looked up): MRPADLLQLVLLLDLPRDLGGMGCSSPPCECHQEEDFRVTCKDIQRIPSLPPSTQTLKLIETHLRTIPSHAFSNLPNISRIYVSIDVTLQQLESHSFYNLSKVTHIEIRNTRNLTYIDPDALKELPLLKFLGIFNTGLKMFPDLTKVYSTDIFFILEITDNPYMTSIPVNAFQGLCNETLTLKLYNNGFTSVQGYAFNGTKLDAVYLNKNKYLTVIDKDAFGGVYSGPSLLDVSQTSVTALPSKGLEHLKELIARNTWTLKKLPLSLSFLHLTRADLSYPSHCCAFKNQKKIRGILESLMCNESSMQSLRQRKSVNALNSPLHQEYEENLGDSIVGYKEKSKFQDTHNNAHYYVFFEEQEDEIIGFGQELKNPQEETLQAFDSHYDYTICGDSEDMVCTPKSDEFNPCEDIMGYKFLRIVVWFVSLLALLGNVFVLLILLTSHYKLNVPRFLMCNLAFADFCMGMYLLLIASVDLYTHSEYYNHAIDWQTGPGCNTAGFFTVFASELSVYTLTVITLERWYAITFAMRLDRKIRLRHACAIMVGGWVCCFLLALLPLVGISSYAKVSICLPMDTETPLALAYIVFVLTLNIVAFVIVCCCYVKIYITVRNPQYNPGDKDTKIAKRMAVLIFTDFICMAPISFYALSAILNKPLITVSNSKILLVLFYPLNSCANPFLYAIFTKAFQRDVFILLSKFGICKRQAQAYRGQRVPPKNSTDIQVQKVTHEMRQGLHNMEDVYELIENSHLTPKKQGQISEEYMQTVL
Chain of Nuclear receptor subfamily 1 group I member 3 (Homo sapiens) (Q14994 whole entry, looked up): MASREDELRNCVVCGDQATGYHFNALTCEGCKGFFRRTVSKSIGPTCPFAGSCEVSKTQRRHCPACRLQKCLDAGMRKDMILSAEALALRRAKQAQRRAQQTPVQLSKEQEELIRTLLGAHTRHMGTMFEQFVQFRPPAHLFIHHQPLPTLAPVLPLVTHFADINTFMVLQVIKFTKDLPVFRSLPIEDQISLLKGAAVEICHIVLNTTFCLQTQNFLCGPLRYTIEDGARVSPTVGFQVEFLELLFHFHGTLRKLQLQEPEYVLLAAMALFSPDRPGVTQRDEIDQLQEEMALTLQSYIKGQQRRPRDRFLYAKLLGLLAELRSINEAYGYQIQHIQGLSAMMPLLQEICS
Chain of Luciferin 4-monooxygenase (Photinus pyralis) (P08659 whole entry, looked up): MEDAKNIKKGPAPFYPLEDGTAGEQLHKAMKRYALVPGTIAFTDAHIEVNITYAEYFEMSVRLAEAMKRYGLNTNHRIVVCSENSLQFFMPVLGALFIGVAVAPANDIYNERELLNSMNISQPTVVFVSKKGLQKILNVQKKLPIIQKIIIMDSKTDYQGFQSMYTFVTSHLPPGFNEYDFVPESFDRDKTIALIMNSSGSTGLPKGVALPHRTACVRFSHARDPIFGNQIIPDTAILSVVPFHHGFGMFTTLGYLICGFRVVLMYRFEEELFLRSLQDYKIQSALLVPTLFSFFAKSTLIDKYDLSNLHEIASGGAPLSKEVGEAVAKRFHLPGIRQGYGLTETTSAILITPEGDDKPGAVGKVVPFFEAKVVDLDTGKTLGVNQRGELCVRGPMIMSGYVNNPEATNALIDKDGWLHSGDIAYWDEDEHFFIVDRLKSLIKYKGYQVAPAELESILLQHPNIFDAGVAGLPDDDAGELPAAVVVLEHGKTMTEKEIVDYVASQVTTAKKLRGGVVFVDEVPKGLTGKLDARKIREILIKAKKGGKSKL

[Cu+]
inactive: Potency [1] | Potency [3] | Potency [4] | Potency [5] | Potency [6] | Potency [7] | Potency [8] | Potency [9]
active: Potency [2] 35.6 µM | Potency [10] 34.7 µM

COc1cccc(OC)c1C(=O)O
inactive: Potency [1] | Potency [2] | Potency [3] | Potency [11] | Potency [12] | Potency [5] | Potency [6] | Potency [7] | Potency [8] | Potency [13] | Potency [14] | Potency [15] | Potency [16] | Potency [9] | Potency [10]

O=C(O)[C@H](O)[C@@H](O)[C@H](O[C@@H]1O[C@H](CO)[C@H](O)[C@H](O)[C@H]1O)[C@H](O)CO
inactive: Potency [1] | Potency [2] | Potency [3] | Potency [5] | Potency [6] | Potency [7] | Potency [8] | Potency [14] | Potency [15] | Potency [16] | Potency [9] | Potency [10]

CCCCCCCCCCCCCC[N+](C)(C)Cc1ccccc1
active: Potency [1] 62.1 µM and 23.7 µM and 22.4 mM | Potency [17] 31.1 µM and 11.9 µM and 15.8 mM | Potency [6] 43.9 µM | Potency [14] 25.7 µM and 49.2 µM | Potency [19] 9.84 µM and 10.6 µM and 11.2 mM | Potency [15] 44.3 µM and 10.7 µM and 17.8 mM | Potency [16] 3.52 µM and 3.01 µM and 2.82 mM | Potency [10] 22.2 µM and 9.52 µM and 15.8 mM
inactive and 17.8 mM (active): Potency [7]
62.1 µM (active) and inactive: Potency [5]
inactive: Potency [2] | Potency [11] | Potency [12] | Potency [18] | Potency [8] | activity change, positive = activation ([20]; at 42.5 µM (top of the series)) -57.9% | activity change, positive = activation ([20]; at 92.4 µM (top of the series)) -69.7% | activity change, positive = activation ([20]; at 46.2 mM (top of the series)) -75.1% | Potency [9]

CCCCC/C=C\C/C=C\CCCCCCCC(=O)O
inactive: Potency [1] | Potency [3] | Potency [5] | Potency [6] | Potency [8] | Potency [14] | Potency [15] | Potency [16] | Potency [9] | Potency [10]
78.3 µM (active) and inactive: Potency [2]

Cc1ccc(C(=O)O)cc1
inactive: Potency [1] | Potency [2] | Potency [3] | Potency [11] | Potency [12] | Potency [5] | Potency [18] | Potency [6] | Potency [8] | Potency [13] | Potency [14] | Potency [19] | activity change, positive = activation ([20]; at 92.4 µM (top of the series)) -0.305% | Potency [15] | Potency [16] | Potency [9] | Potency [10]

O=S(=O)(O)c1ccccc1/C=C/c1ccc(-c2ccc(/C=C/c3ccccc3S(=O)(=O)O)cc2)cc1
active: Potency [2] 57.2 µM | Potency [13] 39.4 µM
inactive: Potency [1] | Potency [11] | Potency [12] | Potency [5] | Potency [17] | Potency [18] | Potency [6] | Potency [14] | Potency [19] | activity change, positive = activation ([20]; at 92.4 µM (top of the series)) 4.34% | Potency [15] | Potency [16] | Potency [9] | Potency [10]

From PubChem BioAssay (Tox21)
